# This is part of a sample that, as a whole, favours compounds with a hit. Of some 83,000 tested, about 20% had one in any assay.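 The endpoint reported here, percent growth, reads 100 for growth as untreated, 0 for no net growth and -100 for all cells dead.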 Activity calls are given as the source filed them. How the source made its calls: active means growth percent below 10; inactive means the rest.
# Tested on: A549/ATCC NSCLC
# Assay: NCI-60 one-dose screen, 48 h (100 = growth as untreated, 0 = no growth, -100 = all killed)
# Conditions: 10 µM
row,SMILES,growth
1,Cc1ccc(C)c(COc2cc(NC(=O)c3ccc4c(c3)OCO4)ccc2N(C)S(C)(=O)=O)c1,21.9% (inactive)
2,CCOC(=O)c1cc(C(=O)c2ccc(Cl)cc2)n2ccc(-c3cc[n+](CC(=O)c4ccc(OC)cc4)cc3)cc12,32.2% (inactive)
3,Clc1ccc(C2=NN=C3C(Cc4ccccc4)=Nc4ccccc4N3C2)cc1,96.6% (inactive)
4,O=C1c2ccccc2C(=O)c2c1ccc(C(Br)Br)c2[N+](=O)[O-],94.6% (inactive)
5,COc1ccc(-c2nc(-c3nc4ccc(C)cc4[nH]3)cc3c2[nH]c2ccccc23)cc1,28% (inactive)
6,C(=N\Nc1ncnc2sc3c(c12)CCNC3)/c1cccc2ccccc12,67.6% (inactive)
7,CC(=O)N[C@H](C(=O)N[C@@H](CCCNC(=N)N)C(=O)N[C@@H](CCCCN)C(=O)N[C@@H](CCCNC(=N)N)C(=O)NC(C(=O)N[C@@H](CC(C)C)C(=O)N[C@@H](CCCNC(=N)N)C(=O)N[C@@]1(C)CCC/C=C\CCC[C@@](C)(C(=O)N[C@@H](CCCNC(=N)N)C(=O)N[C@@H](CCC(=O)O)C(=O)N[C@@H](CC(C)C)C(=O)N[C@H](C(=O)N[C@@H](CCC(=O)O)C(N)=O)C(C)C)NC(=O)[C@H](CCC(N)=O)NC(=O)[C@H](CC(C)C)NC(=O)[C@H](CC(C)C)NC1=O)[C@@H](C)O)C(C)C (some centres not stated),27.8% (inactive)
8,Cc1noc(C)c1CSc1ccccc1C(=O)N1CCN(c2cccc(C(F)(F)F)c2)CC1,73.7% (inactive)
9,C=CCn1c(SCC(=O)Nc2ccc(C(=O)/C=C/c3ccc(OC)cc3)cc2)nnc1-c1ccc(OC)c(OC)c1,85.8% (inactive)
10,CNC(=O)c1cc(Oc2ccc3c(c2)sc2nc(-c4ccc(N)cc4)cn23)ccn1,24.5% (inactive)
11,C/C(=N\O)c1ccc(NC(=O)CSc2nnc(-c3ccccc3)n2-c2ccccc2)cc1,81.9% (inactive)
12,CCN(CC)CCCC(C)Nc1c2ccc(Cl)cc2nc2ccc(OC)cc12 (configuration not stated),17.1% (inactive)
13,CC[C@@H](C(=O)[C@@H](C)[C@@H](O)[C@H](C)[C@@H]1O[C@@H]([C@@H](CC)C(=O)N(CC)CC)CC[C@@H]1C)C1O[C@]2(C=CC(=O)[C@]3(CC[C@@](C)([C@H]4CC[C@](O)(CC)[C@H](C)O4)O3)O2)[C@H](C)C[C@@H]1C (some centres not stated),28.3% (inactive)
14,O=S(=O)(Oc1ccc(-c2ccc3sccc3c2)cc1)c1ccccc1,100% (inactive)
15,COc1ccc(-c2cc(-c3ccc(Cl)cc3)nc(SCCCCCCC(=O)NO)n2)cc1OC,58.5% (inactive)
16,CN1C(=O)C2(Nc3cc(Cl)ccc3S2)c2cc(Cl)ccc21 (configuration not stated),97.3% (inactive)
17,Nc1ccc(/C=N/Nc2ccnc3c(O)cccc23)c2cccnc12,42.6% (inactive)
18,CN(C)CCOc1ccccc1NC1=C(Cl)C(=O)C(Nc2ccccc2OCCN(C)C)=C(Cl)C1=O,84.7% (inactive)
19,CCn1c(SCCc2ccccc2)nnc1-c1nn(-c2ccc(Cl)cc2Cl)c(-c2ccc(Cl)cc2)c1C,65.1% (inactive)
20,C=CCNCCN1C(=O)c2ccc3c4c(ccc(c24)C1=O)C(=O)N(CCNCC=C)C3=O,-71.4% (active)
21,COc1cc(C)ccc1Oc1nc(Nc2ccc(N3CCOCC3)cc2)ncc1NC(=O)Nc1cc(C(F)(F)F)cc(C(F)(F)F)c1,14.5% (inactive)
22,COc1cccc(CNc2cccc3cn[nH]c23)c1O,90.6% (inactive)
23,NS(=O)(=O)Oc1ccc(NC(=O)C2CCCCCC2)cc1,96% (inactive)
24,COc1ccc(-c2n[nH]nc2-c2cc(OC)c3c(c2OC)OCO3)cc1,33.3% (inactive)
25,CCCN(CCC)C(=O)[C@H](CC)[C@@H]1CC[C@@H](C)[C@@H]([C@H](C)[C@@H](O)[C@@H](C)C(=O)[C@H](CC)C2O[C@]3(C=C[C@@H](O)[C@]4(CC[C@@](C)([C@H]5CC[C@](O)(CC)[C@H](C)O5)O4)O3)[C@H](C)C[C@@H]2C)O1 (some centres not stated),16.6% (inactive)
26,COc1cc(-c2nc3ccccc3o2)cc(CN2CCCCC2)c1O,34% (inactive)
27,CC(=O)N[C@H](C(=O)N[C@@H](CCCNC(=N)N)C(=O)N[C@@H](CCCCN)C(=O)N[C@@H](CCCNC(=N)N)C(=O)N[C@]1(C)CCC/C=C\CCC[C@@](C)(C(=O)N[C@@H](CC(C)C)C(=O)N[C@@H](CC(C)C)C(=O)N[C@@H](CCC(N)=O)C(=O)N[C@@H](CCC(=O)O)C(=O)N[C@@H](CCCNC(=N)N)C(=O)N[C@@H](CCC(=O)O)C(=O)N[C@@H](CC(C)C)C(=O)N[C@H](C(=O)N[C@@H](CCC(=O)O)C(N)=O)C(C)C)NC(=O)[C@H](CCCNC(=N)N)NC(=O)[C@H](CC(C)C)NC1=O)C(C)C,94.7% (inactive)
